Most compounds without a hit are left out; they make up all but 21% or so of the library.
Cycloheximide cs – affects cycloheximide protein synthesis inhibition readout, counter-screen | max response, % | AID 2314 | 300,000 tested, 12% active | cell reporter, cycloheximide protein synthesis inhibition counterscreen; in the data active means max response mostly above about 13%, no sharp cut-off; inactive means mostly below about 14%; further: read at 38.3 µM for the half of the compounds with a filed dose
Pf growth 48h – inhibits P. falciparum growth in the first generation, 48 h | AID 504832 | Potency, µM (top dose mostly 28.7 µM), usual class: inhibitors | P. falciparum luciferase growth in erythrocytes, 48 h | 310,000 tested, 5.9% active
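Firefly luciferase activity from engineered P. falciparum reports growth; inhibitors lower the luminescent signal. Cultures contained 2% hematocrit erythrocytes at 0.1% final parasitemia.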
Pf growth 96h – P. falciparum growth inhibition at 96 hours. AID 504834. P. falciparum luciferase reporter growth, 96 h. 320,000 tested, 6.9% active. Potency, µM (doses to about 28.7 µM), usual class: inhibitors
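Erythrocytes infected with luciferase-expressing P. falciparum were dispensed at 2% hematocrit and 0.05% parasitemia (final), then incubated with compounds 96 hours at 37 C in 5% CO2. Luminescence after detection reagent addition reported growth.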
HCV inhibitor – inhibitors of hepatitis C virus infection | Huh7.5.1 HCVcc-Cre infection, luciferase reporter, 44 h | AID 651820 | Potency, µM (highest dose often 41.8 µM), most hits filed as inhibitors | 340,000 tested, 3.4% active
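Luciferase read-out (15 sec integration) after a 15 min room-temperature substrate step quantifies HCVcc-Cre infection. Cells, 1,000 per well, had compound added 4 h post-plating, then virus at ~0.5 moi, and were cultured 44 h.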
HCMV antiviral – blocks human cytomegalovirus replication; HFF cells, HCMV-luciferase reporter, 72 h; active compounds read low; activity change, negative = inhibition, % at 57.5 µM; 410,000 tested, 4.5% active; AID 1259415; in the data active means activity change below about -60%; inconclusive means no clear call, values can overlap the other calls; inactive means above about -39%
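Inhibition of viral replication was scored as loss of reporter luminescence in HFFs infected with HCMV-luciferase (MOI 1 PFU/cell) for 72 h; compounds tested at 2 doses, normalized to buffer and Salinomycin controls.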
Shiga toxin inh – Shiga toxin inhibition. AID 2315. Vero cells, Shiga toxin protein synthesis inhibition reporter. 290,000 tested, 9.2% active. inhibition, % at 38.7 µM; in the data active means inhibition mostly above about 28%, no sharp cut-off; inactive means mostly below about 43%
Each line names hits and unclear results; the compound was inactive in the other large screens. Unless noted, the call rests on the fitted dose curve; in most records, active means well fitted inhibition curve with a large enough effect; inconclusive means small, poorly fitted or top-dose-only effect, or another doubt; inactive means no such curve, though single readings can be large or run the other way.

CCOc1ccc(/C=C2\SC(=S)N(CC(=O)N(CCO)C(C)(C)C)C2=O)cc1	HCMV antiviral inconclusive
COC(=O)c1ccc(C23CC4(C2)[C@H](CN(C)[C@@H]4c2ccccc2)C3c2ccccc2)cc1 (stereo not given in full)	Pf growth 48h inconclusive, Pf growth 96h inconclusive
CC(C)C(C)(C#N)NC(=O)CSc1nc2scc(-c3ccco3)c2c(=O)n1-c1ccccc1 (stereo not given)	Pf growth 48h 9.3µM, Pf growth 96h inconclusive, HCV inhibitor inconclusive
COc1ccc(-n2nnc3c(=O)n(CC(=O)NCC4CCCO4)cnc32)cc1 (stereo not given)	HCMV antiviral -102
c1ccc2sc(-c3ccncc3)nc2c1	Cycloheximide cs 44, HCV inhibitor inconclusive, Shiga toxin inh 51
COC(=O)CC[C@H](N)C(=O)O	none (no result: Cycloheximide cs, HCV inhibitor, HCMV antiviral, Shiga toxin inh)
CCOC(=O)C(CC)(CCC(=O)O)c1csc(N)n1 (stereo not given)	none (no result: Pf growth 48h, Pf growth 96h)
O=C(NCc1ccccn1)c1ccc2nc(C3CCCCC3)oc2c1	Cycloheximide cs 22, Pf growth 96h inconclusive, Shiga toxin inh 32
O=[N+]([O-])c1ccc2c(c1)S(=O)c1ccccc1-2 (stereo not given)	Pf growth 48h 8.3µM, Pf growth 96h inconclusive
CCN(CC)S(=O)(=O)c1ccc(C(=O)N2CCN(CCN3C(=O)c4cccc5cccc(c45)C3=O)CC2)cc1	Pf growth 48h inconclusive, Pf growth 96h 2.9µM (no result: HCV inhibitor, HCMV antiviral)
Cc1cccnc1CCNC(=O)CCc1nnc(CCc2ccccc2)o1	Pf growth 96h inconclusive
Cc1oc(C(C)(C)C)cc1C(=O)Nc1cccc(/C=C/C(=O)O)c1	none
NC1=NC[C@H](Cc2ccc(O)cc2)N1CCC12CC3CC(CC(C3)C1)C2	Pf growth 48h 2.9µM, Pf growth 96h 1.9µM, HCMV antiviral -73
CCOC(=O)CN1C(=O)S/C(=C/c2ccco2)C1=O	Cycloheximide cs 15
O=C(O)COCC(=O)N1CCN(C(c2ccccc2)c2ccccc2)CC1	none
CCS(=O)(=O)n1nc(-c2ccccc2)cc1N	Pf growth 96h 1.31µM (no result: Pf growth 48h)
COC(=O)c1c(NC(=O)CN2CCC3(O)CCCCC3C2c2ccc(F)cc2)sc(C)c1C (stereo not given)	Pf growth 48h 8.3µM, Pf growth 96h inconclusive, HCV inhibitor inconclusive
CCCN1CCN(C(=O)Nc2ccc(C(=O)OCC)cc2)CC1	Cycloheximide cs 12 (no result: Pf growth 48h)
CN(C)CCCNc1c2ccccc2nc2ccccc12	Pf growth 48h 1.04µM, HCV inhibitor 7.94µM, HCMV antiviral -101.9
COc1ccsc1NC(=O)OCc1ccc(Cl)cc1	Cycloheximide cs 37, Shiga toxin inh 44 (no result: Pf growth 48h)
CC(C)(C)NC(=O)CN(Cc1ccccc1)S(=O)(=O)c1ccccc1	Pf growth 96h inconclusive
Cc1ccc(-c2nnn(CC(=O)N(Cc3ccc(F)cc3)C(C(=O)NC3CCCC3)c3ccncc3)n2)o1 (stereo not given)	Pf growth 48h inconclusive, HCV inhibitor inconclusive
Fc1ccc(NC(=S)Nc2cccc3ccccc23)cc1F	Cycloheximide cs 46, Pf growth 48h inconclusive, HCV inhibitor inconclusive, HCMV antiviral -71, Shiga toxin inh 45
COc1cccc(OC)c1C(=O)NC(=S)Nc1ccc2oc(=O)ccc2c1	Pf growth 48h 3.3µM, Pf growth 96h 1.9µM
CC(=O)N[C@@H](Cc1ccc(O)cc1)CN1C(N)=NC[C@@H]1CC(C)C	none
CCN(CC)CCC(=O)N1c2ccccc2CCc2ccc(NC(=O)OC)cc21	Pf growth 96h inconclusive
C=CCN1C(=O)C(O)(CC(=O)c2ccc(OC)cc2OC)c2cc(Br)ccc21 (stereo not given)	Pf growth 48h 12µM
Cc1c(C(=O)Nc2cccc(C(F)(F)F)c2)sc2nc3n(c(=O)c12)CCC3	none (no result: Cycloheximide cs, Pf growth 48h, Pf growth 96h, HCV inhibitor, Shiga toxin inh)
CC(C)(O)C#Cc1ccc(C(=O)NCc2cccs2)s1	Cycloheximide cs 26, Pf growth 96h 9.3µM
Cc1ccc(Cn2cccc(NC(=O)c3ccco3)c2=O)cc1	Cycloheximide cs 37, Shiga toxin inh 92
CC(C)C[C@H](NC(=O)c1[nH]cnc1C(=O)N[C@@H](Cc1ccccc1)C(=O)OC(C)(C)C)C(=O)OC(C)(C)C	Pf growth 48h 9.3µM, Pf growth 96h inconclusive, HCV inhibitor inconclusive, HCMV antiviral -89
COc1cccc(CNC(=O)CN(C)S(=O)(=O)c2ccc(Br)s2)c1	Cycloheximide cs 22, Shiga toxin inh 76
Cc1ccc(C2=NS(=O)(=O)N(C)C(C(=O)Nc3ccc4c(c3)OCO4)=C2)cc1	Cycloheximide cs 18, HCV inhibitor inconclusive, Shiga toxin inh 18
Cc1nn(-c2ccc(F)cc2)c(-n2cccc2)c1C(=O)N1CCN(c2ccccc2F)CC1	none (no result: Cycloheximide cs, Pf growth 48h, Pf growth 96h, HCV inhibitor, Shiga toxin inh)
